Results reported in ChEMBL document CHEMBL3988442, “University of Dundee, Small-Polar-MMV Screening Library” (2021).
Screen size: about 48,000 compounds; about 13,000 (27%) showed an effect of 50% or more. This is one part of the list.

What follows are compounds tested on Wolbachia pipientis (assay: Anti-Wolbachia Cell-Based Screen). Conditions: 5 µM.
Format: functional
Parameters: scale not given: in the data most compounds retested in dose-response had high values

SMILES	Percent Effect [%]
O=C(NCc1nnc2n1CCCC2)c1ccc(C2CCCO2)s1 (centres undefined)	101.2
CSc1ccc(CNC2(c3ccc(F)cc3)CCOCC2)cc1	-10.48
COc1cc(NCc2ncc[nH]2)ccc1Br	2.622
Cc1nn(C)c(N2CCOCC2)c1CNCC1CCCN1C (centres undefined)	-4.188
NC(=O)C1CCCCN1C(=O)c1ccc(Br)s1 (centres undefined)	11.69
CCOCC1CN(S(C)(=O)=O)Cc2nn(C)cc21 (centres undefined)	-37.27
Cc1nccn1C1CCCN(C(=O)c2ccc3nncn3c2)C1 (centres undefined)	98.97
Cc1nnc(N2CCCC2)c(C(N)=O)c1C	-23.35
CCN(C)C[C@@H]1CN(C(=O)c2cc(-c3ccc(F)cc3)n[nH]2)C[C@@H]1CO	95.72
CCN1CC[C@@]2(C(=O)N(C)C)CCN(C(=O)Cc3ccccc3)CC[C@@H]12.O=C(O)C(F)(F)F	0.7047
Cc1noc(C(C)N(C)CC(=O)NCCc2ccc(Cl)cc2)n1 (centres undefined)	103.9
COc1ccnc(N2CCCN(C(=O)CCc3cnn(C)c3)CC2)n1	-25.81
Cc1ccnc(OC[C@@]23CCO[C@@H]2CCN(c2ncc(F)cn2)C3)n1.O=C(O)C(F)(F)F	-3.381
CCC(CN1CCCC1)NC(=O)C1(c2ccc(F)cc2)CC1 (centres undefined)	125.8
NC(=O)C1Cn2ccnc2C2(CCN(C(=O)c3ccncc3)CC2)O1 (centres undefined)	116.6
CS(=O)(=O)NCC1CCCN(c2ccc(C#N)cn2)C1 (centres undefined)	7.798
COCCc1noc(CN2CCCC2c2c(C)nn(C)c2C)n1 (centres undefined)	1.097
CC(C)CCN1CC2(CCCN(C(=O)c3cscn3)C2)CCC1=O (centres undefined)	-17.51
Cc1ccc(N2CC[C@H]3OCC[C@@]3(C(=O)NCC3CC3)C2)nn1	112.3
COc1nccnc1-c1cccc(-c2ccn(CC3COCCO3)n2)c1 (centres undefined)	-15.38
CNC(=O)c1ccc(CN(C(=O)c2scnc2C)C2CC2)cc1	4.078
CC(C(=O)NCC1(c2c(F)cccc2F)CCCC1)S(C)(=O)=O (centres undefined)	26.11

SMILES	Percent Effect [%]
O=C(NCC1CC2(CO1)CN(c1ncccn1)C2)C1CCC1 (centres undefined)	124.3
Cc1nccn1C1CCCN(C(=O)c2ccc3nnc(C)n3c2)C1 (centres undefined)	98.33
CCN(CC)CC(=O)N1CCN(CCCc2ccncc2)CC1	2.413
CN(C)C(=O)Cc1nc(CN2CCn3c(nnc3C3CC3)C2)cs1	2.901
Cc1noc(C)c1CN1CCn2cc(CN3CCOCC3)nc2C1	95.37
CN(C)S(=O)(=O)CCNc1ncc2c(n1)CCN2c1ccccc1	-5.162
CCOc1ncccc1NC(=O)c1cc(C)c(C)s1	7.979
Cl.c1cc(CNCc2ccc(Cn3cncn3)cc2)c2c(c1)OCCO2	98.52
O=C(N1CCOCC1)N1CCN(c2ccnc3ccsc23)CC1	30.34
CC(=O)N1N=C(c2ccccc2)OC1C(=O)NCCc1cccc(F)c1 (centres undefined)	137.5
CC(=O)NCC1CCN(c2cc(C)nc(-c3ccncc3)n2)CC1	110
Cc1nc(CN2CCCN(C(=O)c3sccc3C#N)CC2)cs1	111.7
COc1ccccc1C(NC(=O)CN(C)C(C)C)c1noc(C)n1 (centres undefined)	-26.87
Cn1cc(NC(=O)N2CCC(CN3CCCC3)CC2)ccc1=O	-5.518
Cc1nc2[nH]cnc(NCCN3CCOCC3)c-2n1	110.5
Cn1nc(C(C)(C)C)cc1NC(=O)Cn1ccccc1=O	13.92
COCC(=O)N[C@H](C)c1c(-c2ccc(OC)cc2)noc1C(=O)O	-10.1
CCOc1cc(C(=O)N2CCCC(c3noc(CC)n3)C2)ccn1 (centres undefined)	112.4
O=C(c1cc[nH]n1)N1CC[C@@H]2CN(Cc3cccnc3)S(=O)(=O)[C@@H]2CC1	-2.568
NC(=O)CCNC(=O)NCC1(c2ccccc2Cl)CCC1	-8.555
Cc1ncsc1CCC(=O)NCc1cc2n(n1)CCNC2	-3.955
CCN1CCN(C(=O)c2csnn2)c2ccccc21	3.89

SMILES	Percent Effect [%]
Nc1nccc(N[C@H]2CN(CC(=O)NC3CCCCC3)C[C@@H]2C2CC2)n1	-21.82
Cc1noc(C(C)C)c1C(=O)NCCC(=O)N1CCCCC1	90.26
Cc1ncc(CN(C)C(=O)Nc2cccc(N3CCNC3=O)c2)s1	-6.99
CN(Cc1cc(F)ccc1C#N)CC(C)(CO)CO	8.99
Cn1cccc1C(=O)N1CCC2(CCCN2S(C)(=O)=O)CC1	-6.458
O=C(NCC1CCOC1)c1cc(-c2ccc(F)cc2)[nH]n1 (centres undefined)	-3.417
CN(C)C(=O)COCC1C[C@@H]2OCCN(Cc3ccco3)[C@H]2C1 (some centres undefined)	-1.169
O=C(CCC1CC1)N1CCC(n2cc(C3(O)CCCC3)nn2)CC1	-0.3223
c1cnn(CCC2CCCCN2Cc2cnc(C3CCCCC3)nc2)c1 (centres undefined)	-23.18
Cc1ccc(CC(=O)N2CCCC(c3n[nH]c4nccnc34)C2)cc1 (centres undefined)	102
Cc1cccc2c1nc(CCO)n2-c1ccc(NS(C)(=O)=O)nc1	-11.32
c1ccc2cc(OCCN3CCOC(Cn4cncn4)C3)ccc2c1 (centres undefined)	0.3629
O=C1NCCCc2[nH]c(Cc3ccc(F)cc3)nc21	-3.55
c1ccc(Cc2nnc([C@H]3CCN(C4CCCCC4)C3)o2)cc1	3.661
OCC(O)CSCc1cn(-c2ccc(Cl)cc2)nn1 (centres undefined)	-1.714
CC(=O)N1CCC(NC2(Cc3cc(CC(C)C)on3)COC2)CC1	8.31
CCCc1cc(C(=O)NC(c2ccccc2)c2n[nH]c(C)n2)[nH]n1 (centres undefined)	3.333
COc1cccc(CN(C)Cc2nc3cc(C)ccc3[nH]2)c1O	1.617
CC(C)(C)c1cc(CN2CCOC(CCc3ccccc3)C2)n[nH]1 (centres undefined)	14.18
CCCc1nc(CNc2nc(C)nc3oc(C)nc23)cs1	-12.23
